The full list was thinned out, with hits kept by preference.
Measles inh: inhibitors of measles virus growth in cells, primary screen, measles RdRp inhibitor project, cell-based, single point, HTS | infected Vero cells, GFP fluorescence, 64 h; active compounds read low | z-score (no concentration beside the values) | 0.1% of 33,000 active; in the data active = z-score below about -3
A number is an active result; 0 = inactive.

SMILES	Measles inh
CCCCN(CCCC)S(=O)(=O)c1cc(Br)cc2c1N(C(C)=O)CC2	0
O=c1[nH]cnc2nc3n(c12)CCS3	0
CCOc1ccccc1NC(=O)c1sc2ncn(Cc3ccccc3F)c(=O)c2c1C	0
CN(C)c1ccc(C2C3=C(CC(C)(C)CC3=O)OC3=C2C(=O)CC(C)(C)C3)cc1Br	0
Cc1cn2c3ccccc3n(CCN3CCCCC3)c2n1	0
COc1ccc(N2C(=O)c3ccc(C(=O)OCC(=O)c4cccc([N+](=O)[O-])c4)cc3C2=O)cc1	-5.03
Cc1ccc(NC(=O)CSc2nc3ccccc3c(=O)n2Cc2ccc3c(c2)OCO3)cc1Cl	0
O=C(NCCc1ccc(Cl)cc1)c1cc(-c2cccnc2)nc2ccccc12	0
Cc1cc(C(=O)Nc2sc3c(c2C(=O)OC(C)C)CCCC3)ccc1[N+](=O)[O-]	0
Cc1cc(C)cc(NC(=O)C2C3C=CC4(O3)C2C(=O)N(CCC2=CCCCC2)C4C(=O)NC2CCCC(C)C2C)c1 (stereo not drawn)	0
COc1ccc(NC(=O)CN2CCN(S(=O)(=O)c3cccc([N+](=O)[O-])c3)CC2)cc1OC	0
COc1ccc(Br)cc1CN1C(=O)c2ccccc2C1C(=O)NC1CCC(C)CC1 (stereo not drawn)	0
Cc1nc2sc(C(=O)N3CCCC3)c(N)c2c(-c2ccc(Br)cc2)c1C(=O)Nc1ccc(Cl)cc1	0
CCCCCCSc1nnc(-c2ccco2)c(-c2ccco2)n1	0
CC(C)OC(=O)c1c(NC(=O)c2ccc(Cl)c([N+](=O)[O-])c2)sc2c1CCCC2	-3.83
O=C(NC1CCCCCCC1)C1c2ccccc2C(=O)N1CCCN1CCCCC1 (stereo not drawn)	0
O=C(Nc1cccc(-c2nc3ccccc3s2)c1)c1ccc(Br)o1	-4.16
COC(=O)c1ccc(C2C3=C(CC(c4ccc(C)cc4)CC3=O)Nc3ccccc3N2C(C)=O)cc1 (stereo not drawn)	0
CN(C)CCCNS(=O)(=O)c1ccc2c(c1)CCN2C(=O)C1CCC1	0
CCOc1ccc(/C(O)=C2\C(=O)C(=O)N(c3nccs3)C2c2cccc(Oc3ccccc3)c2)cc1 (stereo not drawn)	0
O=C(COC(=O)c1ccc2c(c1)C(=O)N(c1ccc([N+](=O)[O-])cc1)C2=O)c1ccccc1	0
CCCCOCCOC(=O)CN1C(=O)c2ccc(Br)cc2C1=O	0
